{"source": "PubChem BioAssay (Tox21)", "note": "Several values for one entry are separate records, joined by “and”; a condition that tells them apart may be missing. Identical values can stand only once. Inconclusive results are not listed. A call without a number means that no potency is given here. Where a structure was tested more than once in an assay, its records may differ in their call. Activity calls are given as the source filed them. Unless noted, the call rests on the fitted dose curve. Potency means the concentration at half of the fitted maximal effect."}
{"assay": "qHTS assay for small molecule agonists of the antioxidant response element (ARE) signaling pathway (AID 743202; active means well fitted activation curve with a large enough effect in the signal ratio in the repeat runs, not every such curve was filed as active; the % refers to the signal ratio)", "settings": "HepG2 ARE-bla reporter, beta-lactamase FRET, 16 h; series mostly up to 73.3 µM; activation: at the top concentration", "outline": "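Compounds delivered in DMSO to ARE-bla HepG2 cells (2,000 cells/well, pre-incubated 5 h) and left 16 h at 37 C. LiveBLAzer B/G FRET substrate then added for 2 h at RT before fluorescence reading.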"}
{"smiles": "CCN(CC)CCNC(=O)c1ccc(N)cc1", "Potency": "inactive"}
{"smiles": "CN1Cc2c(N)cccc2C(c2ccccc2)C1", "note": "(stereo not drawn)", "Potency": "inactive"}
{"smiles": "CC(=O)OC/C=C(\\C)CCC=C(C)C", "Potency": "inactive"}
{"smiles": "OCCOCCOCCOCCOCCO", "activation": "-2.9% [at 94.8 µM] (inactive)"}
{"smiles": "NCCNCCNCCN", "Potency": "inactive"}
{"smiles": "COc1c2ccoc2cc2oc(=O)ccc12", "activation": "4.2% [at 94.8 µM] (inactive)"}
{"smiles": "CO[Si](CCCNCCN)(OC)OC", "Potency": "inactive"}
{"smiles": "CCCOCC(C)O", "note": "(stereo not drawn)", "Potency": "inactive"}
{"smiles": "O=Cc1ccc(CO)o1", "Potency": "inactive"}
{"smiles": "COc1ccc2cc3[n+](cc2c1OC)CCc1cc2c(cc1-3)OCO2", "Potency": "2.45 µM (active) and 5.96 µM (active)"}
{"smiles": "OC1CCCCC1", "activation": "-6.19% [at 94.8 µM] (inactive)"}
{"smiles": "Nc1nc(N)c2nc(-c3ccccc3)c(N)nc2n1", "Potency": "31 µM (active) and 30.6 µM (active) and 23.7 µM (active)"}
{"smiles": "O=C(O)Cc1c[nH]c2ccccc12", "activation": "0.296% (inactive)"}
{"smiles": "O=[N+]([O-])c1cc(C(F)(F)F)ccc1Cl", "Potency": "inactive"}
{"smiles": "CC/C(C)=N/O", "Potency": "inactive"}
{"smiles": "CC(C)=CCC/C(C)=C/C=O", "activation": "-3.87% [at 94.8 µM] (inactive)"}
{"smiles": "CCCCCC(C)=O", "activation": "-4.23% [at 94.8 µM] (inactive)"}
{"smiles": "CCOC(=O)CC(=O)OCC", "Potency": "inactive"}
{"smiles": "CCCCCCCCCCCCCC(=O)O", "Potency": "inactive"}
{"smiles": "C=C(C)CC(C)(C)C", "activation": "0.792% (inactive)"}
{"smiles": "CCCN(CCC)C(=O)SCC", "Potency": "inactive"}
{"smiles": "NC1CCCCC1N", "note": "(stereo not drawn)", "Potency": "inactive"}
{"smiles": "O=[N+]([O-])c1ccccc1C(F)(F)F", "activation": "13.1% (inactive)"}
{"smiles": "O=C(O)C1=NN(c2ccc(S(=O)(=O)O)cc2)C(=O)C1", "Potency": "inactive"}
{"smiles": "Cc1cc(C)c(O)c(C)c1", "activation": "7.37% (inactive)"}
{"smiles": "CN=C(NC#N)NCCSCc1nc[nH]c1C", "Potency": "inactive"}
{"smiles": "COCN(COC)c1nc(N(COC)COC)nc(N(COC)COC)n1", "Potency": "inactive"}
{"smiles": "CCCCC(CC)COC(=O)c1ccc(C(=O)OCC(CC)CCCC)cc1", "note": "(stereo not drawn)", "Potency": "inactive"}
{"smiles": "OC[C@H]1O[C@@H](Oc2ccc(O)cc2)[C@H](O)[C@@H](O)[C@@H]1O", "Potency": "inactive"}
{"smiles": "CC(C)c1ccc(C(C)C)cc1", "Potency": "inactive"}
{"smiles": "O=C(NCC1CCCCN1)c1cc(OCC(F)(F)F)ccc1OCC(F)(F)F", "note": "(stereo not drawn)", "activation": "-5.31% (inactive)"}
{"smiles": "CC(CN1c2ccccc2Sc2ccccc21)N(C)C", "note": "(stereo not drawn)", "activation": "1.39% (inactive)"}
{"smiles": "CCc1cccc(CC)c1N", "Potency": "inactive"}
{"smiles": "Brc1ccc(Oc2ccc(Br)cc2)cc1", "activation": "-5.93% (inactive)"}
{"smiles": "Clc1cccc(Cl)c1NC1=NCCN1", "Potency": "inactive"}
{"assay": "qHTS assay for small molecule agonists of the antioxidant response element (ARE) signaling pathway - cell viability counter screen (AID 743203); further: nearly all actives have a fitted effect of over 55% in size", "settings": "ARE-bla HepG2 viability, CellTiter-Glo luminescence, 16 h; series mostly up to 73.3 µM; viability change, negative = cytotoxic: at the top concentration", "outline": "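ARE-bla HepG2 cells were plated, rested 5 h at 37C/5% CO2, then exposed to compounds in DMSO for 16 h. Viability was read as CellTiter-Glo luminescence after 30 min at room temperature, in the same wells as the ARE screen.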"}
{"smiles": "CCN(CC)CCNC(=O)c1ccc(N)cc1", "Potency": "inactive"}
{"smiles": "CN1Cc2c(N)cccc2C(c2ccccc2)C1", "note": "(stereo not drawn)", "Potency": "inactive"}
{"smiles": "CC(=O)OC/C=C(\\C)CCC=C(C)C", "Potency": "inactive"}
{"smiles": "OCCOCCOCCOCCOCCO", "Potency": "inactive"}
{"smiles": "NCCNCCNCCN", "Potency": "inactive"}
{"smiles": "COc1c2ccoc2cc2oc(=O)ccc12", "Potency": "inactive"}
{"smiles": "CO[Si](CCCNCCN)(OC)OC", "Potency": "inactive"}
{"smiles": "CCCOCC(C)O", "note": "(stereo not drawn)", "Potency": "inactive"}
{"smiles": "O=Cc1ccc(CO)o1", "Potency": "inactive"}
{"smiles": "COc1ccc2cc3[n+](cc2c1OC)CCc1cc2c(cc1-3)OCO2", "Potency": "inactive"}
{"smiles": "OC1CCCCC1", "Potency": "inactive"}
{"smiles": "Nc1nc(N)c2nc(-c3ccccc3)c(N)nc2n1", "Potency": "27.6 µM (active) and 17.2 µM (active)"}
{"smiles": "CC(O)CNCC(C)O", "note": "(stereo not drawn)", "Potency": "inactive"}
{"smiles": "O=C(O)Cc1c[nH]c2ccccc12", "Potency": "inactive"}
{"smiles": "O=[N+]([O-])c1cc(C(F)(F)F)ccc1Cl", "Potency": "inactive"}
{"smiles": "CC/C(C)=N/O", "Potency": "inactive"}
{"smiles": "CC(C)=CCC/C(C)=C/C=O", "Potency": "inactive"}
{"smiles": "CCCCCC(C)=O", "Potency": "inactive"}
{"smiles": "CCOC(=O)CC(=O)OCC", "Potency": "inactive"}
{"smiles": "CCCCCCCCCCCCCC(=O)O", "Potency": "inactive"}
{"smiles": "C=C(C)CC(C)(C)C", "Potency": "inactive"}
{"smiles": "CCCN(CCC)C(=O)SCC", "Potency": "inactive"}
{"smiles": "NC1CCCCC1N", "note": "(stereo not drawn)", "Potency": "inactive"}
{"smiles": "O=[N+]([O-])c1ccccc1C(F)(F)F", "Potency": "inactive"}
{"smiles": "O=C(O)C1=NN(c2ccc(S(=O)(=O)O)cc2)C(=O)C1", "Potency": "inactive"}
{"smiles": "Cc1cc(C)c(O)c(C)c1", "Potency": "inactive"}
{"smiles": "O=c1n(CCCN2CCN(c3cccc(Cl)c3)CC2)nc2ccccn12", "Potency": "inactive"}
{"smiles": "CN=C(NC#N)NCCSCc1nc[nH]c1C", "Potency": "inactive"}
{"smiles": "COCN(COC)c1nc(N(COC)COC)nc(N(COC)COC)n1", "Potency": "inactive"}
{"smiles": "CCCCC(CC)COC(=O)c1ccc(C(=O)OCC(CC)CCCC)cc1", "note": "(stereo not drawn)", "Potency": "inactive"}
{"smiles": "OC[C@H]1O[C@@H](Oc2ccc(O)cc2)[C@H](O)[C@@H](O)[C@@H]1O", "Potency": "inactive"}
{"smiles": "COC(=O)/C=C\\C(=O)OC", "Potency": "inactive"}
{"smiles": "CC(C)c1ccc(C(C)C)cc1", "Potency": "inactive"}
{"smiles": "O=C(NCC1CCCCN1)c1cc(OCC(F)(F)F)ccc1OCC(F)(F)F", "note": "(stereo not drawn)", "Potency": "inactive"}
{"smiles": "CC(CN1c2ccccc2Sc2ccccc21)N(C)C", "note": "(stereo not drawn)", "Potency": "68.6 µM (active) and inactive"}
{"smiles": "CCc1cccc(CC)c1N", "Potency": "inactive"}
{"smiles": "Brc1ccc(Oc2ccc(Br)cc2)cc1", "Potency": "inactive"}
{"smiles": "Clc1cccc(Cl)c1NC1=NCCN1", "Potency": "inactive"}
